# Test results published in PubChem BioAssay.
# Where “and” joins values, the source holds several entries; their conditions need not be identical. Identical values can stand only once. Results filed as inconclusive are left out. The source holds several records for some structures; these can differ, active in one and inactive in another. Calls of active or inactive are those of the source.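 How the source made its calls, unless noted: active means normalized viability below 100% at a tested concentration; inactive means the rest.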
# How the values were obtained:
# [1] = viability loss in pontine glioma line – cell-based, SU-DIPG-XIII, MIPE4.0, CellTiter-Glo, qHTS, dose response (AID 1347061; cut-off not given, nearly all actives have AC50 up to about 37 µM;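 further: cells exposed to compound for 48 hours before readout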); conditions: CellTiter-Glo ATP luminescence
# [2] = viability loss in pontine glioma line – cell-based, JHH-DIPG-1, MIPE4.0, CellTiter-Glo, qHTS, dose response (AID 1347062; cut-off not given, nearly all actives have AC50 up to about 27 µM); conditions: JHH-DIPG-1 viability, CellTiter-Glo ATP luminescence
# [3] = viability loss in pontine glioma line – cell-based, SU-DIPG-IV, MIPE4.0, CellTiter-Glo, qHTS, dose response (AID 1347063; cut-off not given, nearly all actives have AC50 up to about 30 µM;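 further: compound exposure lasted 48 hours before the viability readout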); conditions: CellTiter-Glo ATP luminescence
# [4] = viability loss in pontine glioma line – cell-based, SU-DIPG-XXV, MIPE5.0, CellTiter-Glo, qHTS, dose response (AID 1347065; cut-off not given, nearly all actives have AC50 up to about 26 µM;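 further: cells exposed to compound for 48 hours before ATP readout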); conditions: CellTiter-Glo ATP luminescence
# [5] = growth inhibition of DIPG cells – cell-based, MIPE4.0 library, CellTiter-Glo luminescence, qHTS (AID 1347066; cut-off not given, nearly all actives have AC50 up to about 30 µM;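 further: cells exposed to compound for 48 hours before readout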); conditions: SU-DIPG-VI viability, CellTiter-Glo ATP luminescence
# [6] = compounds altering HSF1 focus formation in cells – imaging, Selleck Cancer Library (AID 1347162; in the data active means plate-normalised HSF1 focus index below about 0.46); conditions: human cells, HSF1 nuclear foci imaging, at 10 µM; SSMD: measured here: HSF1 foci SSMD mean; cell count: measured here: cell number; plate-normalised HSF1 focus index: stronger effect = lower value
# [7] = drug combination growth inhibition, ovarian cancer – cell-based, oncology-focused library, rucaparib conditional, profiling panel (AID 1508598); conditions: patient-derived ovarian cancer cells, CellTiter-Glo viability, 144 h, stronger effect = lower value
# [8] = growth inhibition, single agent or in combination, cell-based, chromothripsis tumors, cisplatin or BGB combos (AID 1671449; in the data active means inhibition above about 80%;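 further: cells exposed for 96 hours; 0% = vehicle DMSO and 100% = killing by high DMSO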); conditions: LFS_MB_P medulloblastoma cells
# [9] = growth inhibition, single agent and combos, cell-based, chromothripsis tumors, cisplatin or BGB combos (AID 1671450; in the data active means inhibition above about 80%;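 further: cells exposed to compound for four days; 0% = vehicle DMSO and 100% = cell killing by high DMSO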); conditions: HDN33 neuroblastoma cells, stronger effect = higher value
# [10] = growth inhibition, single agents and combos, ICB984, cell-based, cisplatin or BGB combos, synergistic combos for chromothripsis tumors (AID 1671451; call rule not given here;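 further: cells exposed for 96 hours before readout; 0% = vehicle DMSO and 100% = killing by high DMSO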); conditions: ICB984 medulloblastoma cells, drug combinations, stronger effect = higher value
# [11] = growth inhibition, single agents and combos, LFS_MB_1R, cell-based, cisplatin or BGB combos, synergistic combos for chromothripsis tumors (AID 1671452; in the data active means inhibition above about 80%;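 further: cells exposed for 96 hours before readout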); conditions: LFS_MB_1R medulloblastoma cells, stronger effect = higher value
# [12] = growth inhibition, single agents and combos, HTB85, cell-based, BGB or cisplatin IC20 combos, synergistic combos for chromothripsis tumors (AID 1671453; in the data active means inhibition above about 80%;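 further: cells exposed for 96 hours before readout; 0% = vehicle DMSO and 100% = high DMSO killing control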); conditions: HTB85 osteosarcoma cells, drug combinations, stronger effect = higher value
# [13] = growth inhibition, MDA-MB-436, cell-based, BGB or cisplatin combos, synergistic combos for chromothripsis tumors (AID 1671458; call rule not given here;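 further: cells exposed for 96 hours; 0% = vehicle DMSO and 100% = killing by high DMSO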); conditions: MDA-MB-436 breast carcinoma growth inhibition, drug combinations, stronger effect = higher value
# [14] = BT084 cell growth, single and combined drugs, ICGC_MB145, cisplatin and BGB IC40 combos (AID 1671461; in the data active means inhibition above about 80%;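 further: cells exposed to drugs for 96 hours; 0% = vehicle DMSO and 100% = high DMSO full killing control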); conditions: BT084 medulloblastoma cells, drug combinations, stronger effect = higher value
# [15] = RCMB18 cell growth, single agent and combined, cisplatin and BGB IC40 combos (AID 1671462; in the data active means inhibition above about 80%;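 further: cells exposed to compound for four days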); conditions: RCMB18 medulloblastoma cells, stronger effect = higher value
# [16] = CRL1545 cell growth, single agent and combined, cisplatin and BGB IC20 combos (AID 1671464; in the data active means inhibition above about 80%;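 further: cells exposed to compound for 96 hours before readout; 0% = vehicle DMSO and 100% = high DMSO killing control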); conditions: CRL1545 osteosarcoma cells, stronger effect = higher value
# [17] = measured here: combination with BGB IC40, at 0.05 µM
# [18] = measured here: with BGB IC20 combination, at 0.5 µM
# [19] = measured here: with cisplatin IC20 combination, at 0.5 µM
# [20] = measured here: combination with cisplatin, at 0.5 µM
smiles,measurement,setting,value
C/C(=C\C(=O)Nc1ccccc1C(=O)O)c1ccc2ccccc2c1,outcome,[1],inactive
same,outcome,[2],inactive
same,outcome,[3],inactive
same,outcome,[4],inactive
same,outcome,[5],inactive
same,SSMD,[6],2.21 and 1.02
same,cell count,[6],7410 and 6940
same,plate-normalised HSF1 focus index,[6],1.08 (inactive) and 1.06 (inactive)
same,viability,"[7]; at 0.000305 µM, OCI-C5x cells, with rucaparib 10 µM, 100% = cells with rucaparib alone",89.1% (active)
same,viability,"[7]; at 0.000305 µM, OCI-C5x cells, without rucaparib",109% (inactive)
same,viability,"[7]; at 0.000305 µM, OCI-P5x cells, with rucaparib 20 µM, 100% = cells with rucaparib alone",107% (inactive)
same,viability,"[7]; at 0.000305 µM, OCI-P5x cells, without rucaparib",103% (inactive)
same,viability,"[7]; at 0.00122 µM, OCI-C5x cells, with rucaparib 10 µM, 100% = cells with rucaparib alone",102% (inactive)
same,viability,"[7]; at 0.00122 µM, OCI-C5x cells, without rucaparib",107% (inactive)
same,viability,"[7]; at 0.00122 µM, OCI-P5x cells, with rucaparib 20 µM, 100% = cells with rucaparib alone",96.8% (active)
same,viability,"[7]; at 0.00122 µM, OCI-P5x cells, without rucaparib",101% (inactive)
same,viability,"[7]; at 0.00488 µM, OCI-C5x cells, with rucaparib 10 µM, 100% = cells with rucaparib alone",92.9% (active)
same,viability,"[7]; at 0.00488 µM, OCI-C5x cells, without rucaparib",110% (inactive)
same,viability,"[7]; at 0.00488 µM, OCI-P5x cells, with rucaparib 20 µM, 100% = cells with rucaparib alone",112% (inactive)
same,viability,"[7]; at 0.00488 µM, OCI-P5x cells, without rucaparib",103% (inactive)
same,viability,"[7]; at 0.0195 µM, OCI-C5x cells, with rucaparib 10 µM, 100% = cells with rucaparib alone",111% (inactive)
same,viability,"[7]; at 0.0195 µM, OCI-C5x cells, without rucaparib",111% (inactive)
same,viability,"[7]; at 0.0195 µM, OCI-P5x cells, with rucaparib 20 µM, 100% = cells with rucaparib alone",106% (inactive)
same,viability,"[7]; at 0.0195 µM, OCI-P5x cells, without rucaparib",112% (inactive)
same,viability,"[7]; at 0.0781 µM, OCI-C5x cells, with rucaparib 10 µM, 100% = cells with rucaparib alone",95.3% (active)
same,viability,"[7]; at 0.0781 µM, OCI-C5x cells, without rucaparib",104% (inactive)
same,viability,"[7]; at 0.0781 µM, OCI-P5x cells, with rucaparib 20 µM, 100% = cells with rucaparib alone",109% (inactive)
same,viability,"[7]; at 0.0781 µM, OCI-P5x cells, without rucaparib",113% (inactive)
same,viability,"[7]; at 0.313 µM, OCI-C5x cells, with rucaparib 10 µM, 100% = cells with rucaparib alone",94.4% (active)
same,viability,"[7]; at 0.313 µM, OCI-C5x cells, without rucaparib",111% (inactive)
same,viability,"[7]; at 0.313 µM, OCI-P5x cells, with rucaparib 20 µM, 100% = cells with rucaparib alone",109% (inactive)
same,viability,"[7]; at 0.313 µM, OCI-P5x cells, without rucaparib",110% (inactive)
same,viability,"[7]; at 1.25 µM, OCI-C5x cells, with rucaparib 10 µM, 100% = cells with rucaparib alone",95.9% (active)
same,viability,"[7]; at 1.25 µM, OCI-C5x cells, without rucaparib",108% (inactive)
same,viability,"[7]; at 1.25 µM, OCI-P5x cells, with rucaparib 20 µM, 100% = cells with rucaparib alone",116% (inactive)
same,viability,"[7]; at 1.25 µM, OCI-P5x cells, without rucaparib",118% (inactive)
same,viability,"[7]; at 5 µM, OCI-C5x cells, with rucaparib 10 µM, 100% = cells with rucaparib alone",89.8% (active)
same,viability,"[7]; at 5 µM, OCI-C5x cells, without rucaparib",98.2% (active)
same,viability,"[7]; at 5 µM, OCI-P5x cells, with rucaparib 20 µM, 100% = cells with rucaparib alone",119% (inactive)
same,viability,"[7]; at 5 µM, OCI-P5x cells, without rucaparib",117% (inactive)
same,inhibition,"[8]; at 0.5 µM, stronger effect = higher value",102% (active) and -1.28% (inactive)
same,inhibition,"[8]; measured here: combination with BGB IC20, at 0.005 µM",9.03% and -7.31%
same,inhibition,"[8]; measured here: combination with BGB IC40, at 0.005 µM",-18.4% and -24.9%
same,inhibition,[8]; [17],19.3% and -24.1%
same,inhibition,"[8]; measured here: combination with cisplatin, at 0.5 µM, stronger effect = higher value",113% and 3.01%
same,inhibition,"[8]; measured here: combination with cisplatin, at 5 µM, stronger effect = higher value",13.4% and -26.4%
same,inhibition,"[9]; BGB combo, at 5 µM",-23.7% and -49.5%
same,inhibition,[9]; at 0.5 µM,-19.3% (inactive) and -46.7% (inactive)
same,inhibition,"[9]; cisplatin combo, at 5 µM",-7.72% and -22.6%
same,inhibition,[9]; [18],-14.6% and -44.4%
same,inhibition,[9]; [19],-15.2% and -49.7%
same,inhibition,"[9]; single agent, at 5 µM",-14% and -26%
same,inhibition,"[10]; BGB IC20 combo, at 0.005 µM",-36.5% and -10.3%
same,inhibition,"[10]; BGB IC40 combo, at 0.005 µM",5.4% and -31%
same,inhibition,"[10]; BGB IC40 combo, at 0.05 µM",-10.6% and -21.5%
same,inhibition,[10]; at 0.5 µM,-6.99% (inactive) and -24.5% (inactive)
same,inhibition,"[10]; cisplatin combo, at 0.05 µM",-10.6% and -25.9%
same,inhibition,"[10]; cisplatin combo, at 0.5 µM",-7.39% and -29.2%
same,inhibition,"[10]; cisplatin combo, at 5 µM",6.72% and -34%
same,inhibition,"[10]; measured here: 5 uM single agent, at 5 µM",-9.64% and -30.6%
same,inhibition,[11]; at 0.5 µM,-15% (inactive) and -22.4% (inactive)
same,inhibition,[11]; [17],-9.05% and -43.4%
same,inhibition,[11]; [20],-18.5% and -27.8%
same,inhibition,"[11]; measured here: combination with cisplatin, at 5 µM",-22.6% and -72.2%
same,inhibition,[12]; at 0.5 µM,-22.4% (inactive) and -26.8% (inactive)
same,inhibition,"[12]; measured here: with BGB IC20, at 0.5 µM",-27.7% and -32.5%
same,inhibition,"[12]; measured here: with BGB IC20, at 5 µM",-14.9% and -24.4%
same,inhibition,"[12]; measured here: with cisplatin IC20, at 0.5 µM",-22.7% and -28.1%
same,inhibition,"[12]; measured here: with cisplatin IC20, at 5 µM",-19.8% and -17.3%
same,inhibition,"[12]; single agent, at 5 µM",-20.6% and -16.3%
same,inhibition,[13]; at 0.5 µM,-3.17% (inactive) and -21% (inactive)
same,inhibition,"[13]; measured here: BGB combination, at 0.5 µM",-3.42% and -32.5%
same,inhibition,"[13]; measured here: BGB combination, at 5 µM",-2.03% and -11.9%
same,inhibition,"[13]; measured here: cisplatin combination, at 0.5 µM",-4.64% and -12.8%
same,inhibition,"[13]; measured here: cisplatin combination, at 5 µM",-4.62% and -6.3%
same,inhibition,[14]; at 0.5 µM,-6.83% (inactive) and -5.19% (inactive)
same,inhibition,"[14]; cisplatin combination, at 0.5 µM",-15% and -25.6%
same,inhibition,"[14]; cisplatin combination, at 5 µM",-24.9% and -2.65%
same,inhibition,"[14]; measured here: BGB IC40 combination 0.05 uM, at 0.05 µM",-17.8% and 7.75%
same,inhibition,"[14]; single agent, at 5 µM",11.2% and -10.1%
same,inhibition,[15]; at 0.5 µM,-1.42% (inactive) and -24.1% (inactive)
same,inhibition,"[15]; cisplatin combo, at 5 µM",5.73% and -10.2%
same,inhibition,"[15]; measured here: BGB IC40 combination, at 0.05 µM",-5.49% and -16.6%
same,inhibition,[15]; [20],-31.4% and -50.1%
same,inhibition,"[15]; single agent, at 5 µM",-4.52% and -12.1%
same,inhibition,[16]; at 0.5 µM,-35.2% (inactive) and -65.1% (inactive)
same,inhibition,[16]; [18],-24.4% and -56.6%
same,inhibition,[16]; [19],-40.6% and -72.1%
same,inhibition,"[16]; single agent, at 0.05 µM",-15.5% and -44.7%
same,inhibition,"[16]; single agent, at 5 µM",-12.5% and -53.7%
